23 molecules from PubChem BioAssay AID1851 (National Center for Advancing Translational Sciences (NCATS), 2009) can be followed below.

Screen size: about 16,000 compounds; about 5,100 (32%) were called active. Roughly 25% stayed inconclusive and do not appear here. This is one part of the list. A number with no mark means an inactive call. The call rests on the fitted dose curve; in most records, active means well fitted curve in the direction sought with a large enough effect; inconclusive means small, poorly fitted or top-dose-only effect, or effect the other way; inactive means no such curve, though single readings can be large or run the other way.
On the % scale 0 is the no-effect control and ±100 the full control effect.

The target of the assay is Cytochrome P450 3A4 (Homo sapiens) (UniProt P08684). Kind of assay: Cytochrome panel assay with activity outcomes. The conditions noted are these: recombinant CYP, pro-luciferin dealkylation, luminescence, p450-cyp3a4; series mostly up to 57.1 µM.
Chain of Cytochrome P450 3A4 (Homo sapiens) (P08684 whole entry, looked up): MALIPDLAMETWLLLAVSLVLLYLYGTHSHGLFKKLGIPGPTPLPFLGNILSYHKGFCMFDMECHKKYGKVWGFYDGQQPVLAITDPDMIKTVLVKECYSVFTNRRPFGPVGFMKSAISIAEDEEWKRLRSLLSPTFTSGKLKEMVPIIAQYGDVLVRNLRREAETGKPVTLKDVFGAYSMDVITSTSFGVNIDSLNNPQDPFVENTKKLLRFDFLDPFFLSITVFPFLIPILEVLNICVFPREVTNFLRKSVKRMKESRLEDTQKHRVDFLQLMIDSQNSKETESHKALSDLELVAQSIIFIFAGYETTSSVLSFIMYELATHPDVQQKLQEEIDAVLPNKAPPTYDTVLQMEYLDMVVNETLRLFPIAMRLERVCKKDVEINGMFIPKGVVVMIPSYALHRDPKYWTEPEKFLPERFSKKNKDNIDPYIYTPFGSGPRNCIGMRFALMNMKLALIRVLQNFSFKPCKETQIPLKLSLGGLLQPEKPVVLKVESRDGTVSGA
Regarding `COc1cc2c(cc1C(F)(F)F)N(C(=O)Nc1cc(F)cc(-c3cccnc3)c1)CC2`, the AC50 is 2510 nM (active). On to `Cc1cc(N2CCOCC2)ncc1[N+](=O)[O-]`, for which the activity, negative = inhibition was 8.16% [at 2.29 µM]. For the molecule `O[C@H](C[C@@H]1CCCCN1)c1ccc2c(c1)oc1ccccc12`, the activity, negative = inhibition was -5% [at 11.4 µM].

Consider `Cc1cccc(CN(C)CCc2ccccn2)c1`, for which the AC50 entry is “inactive”. On the same count and under the same terms, under `CCN1CCC[C@@H]1CNC(=O)c1cc(S(N)(=O)=O)ccc1OC` stands “inactive”; under `COC(=O)C/C=C\[C@@H](C)[C@@H](/C=N\OC[C@@H](O)[C@H]1O[C@H]2OC(C)(C)O[C@H]2[C@@H]1O)NS(=O)(=O)c1ccc(C)cc1`, 3980 nM (active).

`COc1cc(CNn2nnnc2N)ccc1OCc1c(Cl)cccc1Cl`: the AC50 was 562 nM (active). For `CNc1cc(CSC)nc(SCc2ccc(Cl)c(Cl)c2)n1`, the AC50 is 5010 nM (active). For `Cc1cnc(CNc2ncnc3ccc(-c4ccccc4Cl)cc23)cn1`, the AC50 is 2510 nM (active). `O=S(=O)(Nc1ccc2oc(-c3ccccc3)nc2c1)c1ccccc1`: the activity, negative = inhibition is -16% [at 2.29 µM].

For `CCCCC1CCC(c2nc(-c3ccccn3)no2)CC1` (stereo unspecified), the activity, negative = inhibition is 5.4% [at 2.29 µM].

In the case of `CCOC(=O)c1c(O)[nH]c(=O)c(CC)c1C`, the activity, negative = inhibition was -7.96% [at 11.4 µM]. Consider `COC(=O)C/C=C\[C@@H](C)[C@@H](/C=N\OC[C@@H](O)COCc1ccco1)NS(=O)(=O)c1ccc(C)cc1`, for which the AC50 was 3160 nM (active). Consider `O=C(N/N=C\c1cccc(O)c1)c1ccncc1`, for which the activity, negative = inhibition is -5.33% [at 11.4 µM]. With `Cc1cnc(CNc2ncnc3ccc(-c4ccccc4C)cc23)cn1`, the AC50 was 3980 nM (active). With `Cc1cnc(CNc2ncnc3ccc(-c4ccccc4C(F)(F)F)cc23)cn1`, the AC50 is 2000 nM (active). In the case of `CCOC(=O)N1CCN(C(=O)c2cccn3c(=O)c4cc(Cl)ccc4nc23)CC1`, the AC50 result was “inactive”. In the case of `CN(Cc1cc2ccccc2[nH]c1=O)S(C)(=O)=O`, the activity, negative = inhibition is 5.8% [at 11.4 µM]. Take `CCNc1ncc2nc(-c3ccc(F)cc3)c(=O)n(CCC#N)c2n1`: the AC50 result was “inactive”.

As to `O=C(Cn1ccnc1[N+](=O)[O-])NCCO`, the AC50 entry was “inactive”. With `Cc1ccc[n+](CC(=O)c2cc3ccccc3oc2=O)c1`, the activity, negative = inhibition is -4.17% [at 2.29 µM].

Regarding `CS(=O)(=O)c1ccccc1-c1nc(-c2cc(C(F)(F)F)cc(C(F)(F)F)c2)no1`, the activity, negative = inhibition is 4.25% [at 2.29 µM]. Turning to `O=C(NC[C@@H](O)CO)c1c(I)c(C(=O)NC[C@@H](O)CO)c(I)c(N(CCO)C(=O)CO)c1I`, the AC50 entry was “inactive”.
